Screening data from PubChem BioAssay.
SNCA expr inh – Primary qHTS assay for inhibitors of alpha-synuclein gene (SNCA) expression. AID 1671194, 2021. Potency, µM (doses to about 57.2 µM), for inactives: at the highest dose activity change, negative = inhibition, most hits filed as inhibitors. 0.17% of 140,000 active. HEK-293 SNCA-luciferase knock-in, luminescence, 24 h;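 note: plate controls were DMSO cells for no effect and cell-free wells for full effect; nearly all actives have a fitted effect of over 45% in size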
SNCA viab count – GF-AFC viability counterscreen for inhibitors of alpha-synuclein gene (SNCA) expression; Potency, µM (highest dose often 57.1 µM), without a hit: at the highest dose activity change, negative = cytotoxicity, usual class: cytotoxic; 0.12% of 150,000 active; AID 1671193, 2021; HEK-293-SNCA-luc viability, GF-AFC fluorescence, 24 h;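 note: 0% = DMSO-treated cells and -100% = medium-only wells without cells; nearly all actives have a fitted effect of over 30% in size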
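Cytotoxicity counterscreen: after 24 h compound treatment of genome-edited SNCA-luciferase HEK-293 cells, live-cell protease substrate GF-AFC read by fluorescence after 30 min; activity scaled between DMSO (0%) and medium-only (-100%), curves Hill-fitted.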
NPR1 antag – Natriuretic polypeptide receptor (hNpr1) antagonism - Primary qHTS | Atrial natriuretic peptide receptor 1 (Homo sapiens), P16066 | HEK293 hNpr1 GloSensor cGMP, ANP-stimulated luminescence | Potency, µM (top dose mostly 46.3 µM), for the others: at the highest dose activity change, negative = inhibition, most hits filed as inhibitors | 1.6% of 76,000 active; calls by dose curve; note: nearly all actives have a fitted effect of over 60% in size
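HEK293 cells stably expressing human Npr1 and cGMP GloSensor pGS-40F, loaded 2 h with 2% GloSensor reagent, given compound 30 min at room temperature. Luminescence read before and 20 min after 0.1 nM hNppA.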
NIH3T3 tox – Cytotoxic Profiling in NIH 3T3 Cell Line of Diverse Libraries Using Quantitative High-Throughput Screening | NIH 3T3 viability, CellTiter-Glo ATP luminescence, 48-72 h | Potency, µM (doses to about 96.7 µM), inactives show at the highest dose activity change, negative = cytotoxicity, most hits filed as inhibitors | 4.3% of 94,000 active | AID 1345082, 2018; note: nearly all actives have a fitted effect of over 55% in size
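Cytotoxicity is measured as loss of cellular ATP: NIH 3T3 cells (400/well) are exposed to compound for 48 or 72 hr at 37 °C, then CellTiter-Glo luminescence is imaged after 10 min at room temperature.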
HEK293 tox – Cytotoxic Profiling in HEK 293 Cell Line of Diverse Libraries Using Quantitative High-Throughput Screening; Potency, µM (highest dose often 115 µM), for inactives: at the highest dose activity change, negative = cytotoxicity, hits mostly inhibitors; 6.6% of 94,000 active; HEK 293 viability, ATP luminescence (CellTiter-Glo), 48-72 h; AID 1345083, 2018; note: nearly all actives have a fitted effect of over 60% in size
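Read-out: CellTiter-Glo ATP luminescence. Cells: HEK 293, 250 cells/well. Exposure: 48 or 72 hr, 37 degree Celsius.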
Luciferase inh – Firefly luciferase inhibition profiling of diverse chemical library using quantitative high-throughput screening. Luciferin 4-monooxygenase (Photinus pyralis), P08659. purified P. pyralis luciferase, luminescence, biochemical. Potency, µM (titrated, usually from 115 µM), most hits filed as inhibitors. 2.5% of 76,000 active. AID 1347043, 2019; note: nearly all actives have a fitted effect of over 65% in size
Target sequence (P08659 whole entry, looked up): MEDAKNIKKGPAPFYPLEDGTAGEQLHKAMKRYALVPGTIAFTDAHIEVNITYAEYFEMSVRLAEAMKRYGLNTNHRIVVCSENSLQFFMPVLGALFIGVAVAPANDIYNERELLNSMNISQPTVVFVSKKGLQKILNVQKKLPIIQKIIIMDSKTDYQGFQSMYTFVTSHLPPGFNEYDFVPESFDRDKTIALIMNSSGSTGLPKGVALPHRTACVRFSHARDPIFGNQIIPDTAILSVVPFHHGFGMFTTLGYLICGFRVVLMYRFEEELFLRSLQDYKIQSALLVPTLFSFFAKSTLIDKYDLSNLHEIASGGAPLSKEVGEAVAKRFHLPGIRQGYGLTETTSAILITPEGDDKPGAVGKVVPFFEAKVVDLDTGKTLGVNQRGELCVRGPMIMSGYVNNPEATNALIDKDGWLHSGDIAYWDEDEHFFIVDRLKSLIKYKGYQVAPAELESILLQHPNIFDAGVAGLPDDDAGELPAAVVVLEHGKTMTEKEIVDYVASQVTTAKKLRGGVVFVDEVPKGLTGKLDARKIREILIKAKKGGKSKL
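Purified 10nM P. pyralis luciferase with 10uM D-luciferin and 10uM ATP in 50mM Tris acetate pH 7.5, 10mM Mg acetate, 0.01% Tween-20, 0.05% BSA. qHTS titration; luminescence read by CCD imager.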
Starred values were filed as active, the others as inactive; i = inactive; ? = inconclusive; / = not tested or not shown; ! = not confirmed by another sample; [ ] = dose if it differs, or a comment. Most compounds without a hit are left out; they make up all but 7.2% or so of the library. Unless noted, calls come from the whole dose curve; as a rule, active = well fitted curve in the direction sought with a large enough effect; inconclusive = small, poorly fitted or top-dose-only effect, or another doubt; inactive = no such curve, though single readings can be large; an effect the other way counts as inactive or inconclusive. Unless noted, % is set by controls: 0 for no effect and ±100 for the full control effect; potency is the fitted concentration of half-maximal effect.

SMILES	SNCA expr inh	SNCA viab count	NPR1 antag	NIH3T3 tox	HEK293 tox	Luciferase inh
CCC1(N2CCN(S(=O)(=O)c3ccc(F)c(C)c3)CC2)CCN(S(C)(=O)=O)C1 (configuration not stated)	13%	3%	1%	?	?	i
Cc1c(CN2CCCC(CNC(=O)c3cccc4ccccc34)C2)[nH]c2ccccc12 (configuration not stated)	-14%	?	-3%	20µM*	18µM*	i
Cc1cc(=O)n(CC(=O)NC(C)CCc2ccccc2)c(N2CCOCC2)n1 (configuration not stated)	3%	0%	0%	-1%	-9%	i
Cc1ccc(Nc2ccnc(N3CCCC(C(=O)NCc4ccc(C(F)(F)F)cc4)C3)n2)cc1 (configuration not stated)	-2%	-3%[12.5 µM]	/	-21%	-15%	/
CC(=O)Nc1ccc(NC[C@@H]2C=C(C)[C@H](Cc3nnc(C)o3)C[C@H]2C(C)C)cn1	6%[87.6 µM]	-10%[87.6 µM]	-1%[70.6 µM]	-14%[174 µM]	112µM*	i
Cc1ccc(-n2c(C3CCN(C(=O)Cc4cccc(F)c4)CC3)n[nH]c2=O)cc1	5%	3%	15%	10µM*	-1%	i
C[C@H]1[C@@H]2[C@@H](O)[C@H]([C@H](C)C(=O)N3CCCC3)CC[C@@]2(C)CC[C@@H]1NC(=O)c1cccc(F)c1	-12%	6%	3%	-7%	3%	i
CCC1Oc2ccc(NC(=O)Cc3ccc(F)cc3)cc2CN(Cc2ccc(Cl)cc2)C1=O (configuration not stated)	-24%	-11%	-19%	10µM*	?	i
O=C(C1CCCN1C(=O)c1ccccc1Cl)N1CCC(N2CCOCC2=O)CC1 (configuration not stated)	2%	-4%	/	i	-6%	/
CCOc1ccccc1C1NC(=O)N(CC(=O)Nc2cccc(Cl)c2)C2=C1C(=O)OC2 (configuration not stated)	?	-9%	-22%	?	35µM*	i
COc1ccc(CC(=O)Nc2ccc3n(c2=O)C[C@H]2C[C@@H]3CN(C(=O)c3ccc4ccccc4c3)C2)cc1	-24%	?	-12%	?	-28%	i
Cc1nc2ccc(C(=O)N3CCCn4nc(CO)cc4C3)cc2o1	-11%	-1%	4%	-1%	-10%	i
CC1(C)[C@H]2CC[C@@H](CNC(=O)c3cncc(Br)c3)[C@@H]1C2	-5%	6%	5%	?	79µM*	i
Cc1ccccc1CN1Cc2nc(-c3cncnc3)ccc2OCC1=O	-6%[87.6 µM]	5%[87.6 µM]	-11%[70.6 µM]	100µM*	?	i
CCCNc1cc(N2CCC(CCC(=O)N3CCN(c4cccc(C)c4)CC3)CC2)ncn1	?	-18%	?	?	20µM*	?
Fc1ccc(-c2cn3cc(Cc4ccc(Cl)cc4)sc3n2)cc1	34%	-7%	/	/	/	/
CN(CCCc1cnn(C)c1)C(=O)[C@H]1CNC[C@@H](C(=O)N2CCOCC2)C1	9%	-18%	5%	2%	i	i
CCCNC(=O)c1cccc2c1CCN2S(=O)(=O)c1ccc(C)cc1	-6%	-8%	?	?	?	i
CCN(CC)Cc1nc(C2(O)CCN(Cc3ccccc3C(F)(F)F)CC2)cs1	-23%[87.6 µM]	-16%[87.6 µM]	8%[70.6 µM]	?	89µM*	i
Cc1noc(C)c1CN1C[C@@H]2[C@H](C1)N(CCOc1ccccc1)C(=O)C(C)(C)[S+]2(=O)[O-]	-16%	-10%	-1%	16µM*	-23%	i
COc1ccc(Nc2ccnc(N3CCCC(C(=O)NCCc4ccc(F)cc4)C3)n2)cc1 (configuration not stated)	-14%	-9%[12.5 µM]	/	25µM*	32µM*	/
COc1ccc2nc([C@H]3CCN(Cc4cccc(C#N)c4)C3)[nH]c2c1	-14%[87.6 µM]	-25%[87.6 µM]	-10%[70.6 µM]	32µM*	40µM*	i
COCCNC(=O)CCCN1C(=O)COc2ccc(C(=O)COc3ccc(F)c(Cl)c3)cc21	-4%	1%	-3%	?	?	i
CC(=O)Nc1ccc(NC(=O)CN2C(=O)NC(c3ccc(C)cc3)C3=C2COC3=O)cc1 (configuration not stated)	-14%	-4%	-10%	-21%	-7%	?
O=C(Nc1cccc(-c2ccc(N3CCOCC3)nn2)c1)Nc1ccccc1Cl	-27%	-27%	?	?	?	1.6µM*
SMILES	SNCA expr inh	SNCA viab count	NPR1 antag	NIH3T3 tox	HEK293 tox	Luciferase inh
NC1CCc2nn(CC(=O)N(Cc3ccccc3)Cc3ccco3)c(=O)n2CC1 (configuration not stated)	-3%	3%	2%	2%	-9%	i
Cc1noc(C)c1-c1cc(-c2ccncc2)cn2cncc12	-1%[87.6 µM]	9%[87.6 µM]	2%[70.6 µM]	?	?	i
FC(F)(F)c1cccc(C2=NOC3(CCCN(Cc4cccs4)C3)C2)c1 (configuration not stated)	-10%	-3%	-9%	35µM*	?	i
Cc1nc(-c2ccc(OC3CCN(C(=O)NCC(C)C)C3)cc2)no1 (configuration not stated)	-16%	-3%	?	?	?	i
CC(C)CN1C(=O)CO[C@H](c2ccc(NC(=O)c3ccc4c(c3)OCO4)cc2)[C@H]1CO	55%[87.6 µM]	-7%[87.6 µM]	?	?	?	i
CCCCCNC(=O)C1CCCN(c2nccc(Nc3ccccc3OC)n2)C1 (configuration not stated)	?	-2%[12.5 µM]	/	?	40µM*	/
O=C(Nc1cc(-c2cccnc2)nn1-c1ccccc1)c1cccc(Br)c1	-30%	-28%	/	?	50µM*	/
O=C(NCCc1cnc[nH]1)c1nc(-c2ccccc2)cc2[nH]ccc12	2%[87.6 µM]	-16%[87.6 µM]	-13%[70.6 µM]	?	?	i
O=C(c1ccc(F)cc1)N1CCC(Cc2nc(-c3cnccn3)no2)CC1	4%	-1%	-16%	?	?	i
COc1ccccc1-c1cccc(CN2CCCC(C(=O)NC3CCCC3)C2)c1 (configuration not stated)	?	-25%	/	35µM*!	35µM*!	/
COc1ccc(-c2nc3cc(C(=O)N4CCCCC4)ccc3o2)cn1	7%[87.6 µM]	13%[87.6 µM]	/	-21%[138 µM]	-4%[172 µM]	/
